# This is one part of a sample in which the strongest signals are shown more often than they occur.
# B1: Siglec-9 (Homo sapiens), Q9Y336 (protein)
# chain: MLLLLLPLLWGRERAEGQTSKLLTMQSSVTVQEGLCVHVPCSFSYPSHGWIYPGPVVHGYWFREGANTDQDAPVATNNPARAVWEETRDRFHLLGDPHTKNCTLSIRDARRSDAGRYFFRMEKGSIKWNYKHHRLSVNVTALTHRPNILIPGTLESGCPQNLTCSVPWACEQGTPPMISWIGTSVSPLDPSTTRSSVLTLIPQPQDHGTSLTCQVTFPGASVTTNKTVHLNVSYPPQNLTMTVFQGDGTVSTVLGNGSSLSLPEGQSLRLVCAVDAVDSNPPARLSLSWRGLTLCPSQPSNPGVLELPWVHLRDAAEFTCRAQNPLGSQQVYLNVSLQSKATSGVTQGVVGGAGATALVFLSFCVIFVVVRSCRKKSARPAAGVGDTGIEDANAVRGSASQGPLTEPWAEDSPPDQPPPASARSSVGEGELQYASLSFQMVKPWDSRGQEATDTEYSEIKIHR
# Tests used:
# Assay in all cases: glycan array binding signal (z-score within array); higher = stronger binding
# Settings in all cases: glycan notation: IUPAC condensed, linker removed
# Fuc(a1-2)Gal = biological target: Fuc(a1-2)Gal
# Procedure, shortened: (§1)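 The Consortium for Functional Glycomics database supplied 3228 glycan arrays, of which those lacking an available protein sequence were dropped. The binding signal, a within-array Z-score, was averaged across arrays of the same protein sequence and across linkers. Negative scores can be read as non-binding.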
# [1] = biological target: Fuc(a1-2)Gal(b1-4)[Fuc(a1-3)]GlcNAc
# Procedure, shortened: as §1
# [2] = biological target: Fuc(a1-2)Gal(b1-4)[Fuc(a1-3)]GlcNAc(b1-2)Man(a1-3)[Fuc(a1-2)Gal(b1-4)[Fuc(a1-3)]GlcNAc(b1-2)Man(a1-6)]Man(b1-4)GlcNAc(b1-4)[Fuc(a1-6)]GlcNAc
# Procedure, shortened: as §1
# Fuc(a1-2)[Gal(a1-3)]Gal = biological target: Fuc(a1-2)[Gal(a1-3)]Gal
# Procedure, shortened: as §1
# [3] = biological target: Fuc(a1-2)[Gal(a1-3)]Gal(b1-4)[Fuc(a1-3)]GlcNAc(b1-3)GalNAc
# Procedure, shortened: as §1
# [4] = biological target: Fuc(a1-2)[GalNAc(a1-3)]Gal(b1-3)GalNAc(b1-3)Gal(a1-4)Gal(b1-4)Glc
# Procedure, shortened: as §1
# Fuc(a1-3)GlcNAc = biological target: Fuc(a1-3)GlcNAc
# Procedure, shortened: as §1
# [5] = biological target: Fuc(a1-3)[Gal(b1-4)]GlcNAc(b1-3)Gal(b1-4)[Fuc(a1-3)]GlcNAc
# Procedure, shortened: as §1
# [6] = biological target: Fuc(a1-3)[Gal(b1-4)]GlcNAc(b1-6)GalNAc
# Procedure, shortened: as §1
# [7] = biological target: Fuc(a1-3)[Gal(b1-4)]GlcNAc6S
# Procedure, shortened: as §1
# [8] = biological target: Fuc(a1-3)[Gal3S(b1-4)]GlcNAc6S
# Procedure, shortened: as §1
# [9] = biological target: Gal(b1-3)GalNAc(a1-3)[Fuc(a1-2)]Gal(b1-4)Glc
# Procedure, shortened: as §1
# [10] = biological target: Gal(b1-3)GlcNAc(b1-3)Gal(b1-4)GlcNAc(b1-6)[Gal(b1-3)GlcNAc(b1-3)]Gal(b1-4)Glc
# Procedure, shortened: as §1
# [11] = biological target: Gal(b1-3)[Neu5Ac(a2-6)]GalNAc
# Procedure, shortened: as §1
# Gal(b1-4)GlcNAc = biological target: Gal(b1-4)GlcNAc
# Procedure, shortened: as §1
# [12] = biological target: Gal(b1-4)GlcNAc(b1-2)Man(a1-3)[Gal(b1-4)GlcNAc(b1-2)Man(a1-6)][Gal(b1-4)GlcNAc(b1-4)]Man(b1-4)GlcNAc(b1-4)[Fuc(a1-6)]GlcNAc
# Procedure, shortened: as §1
# [13] = biological target: Gal(b1-4)GlcNAc(b1-2)Man(a1-6)Man(b1-4)GlcNAc(b1-4)GlcNAc
# Procedure, shortened: as §1
# [14] = biological target: Gal(b1-4)GlcNAc(b1-3)Gal(b1-4)GlcNAc(b1-3)GalNAc
# Procedure, shortened: as §1
# Gal(b1-4)GlcNAc6P = biological target: Gal(b1-4)GlcNAc6P
# Procedure, shortened: as §1
# Gal4S(b1-4)GlcNAc = biological target: Gal4S(b1-4)GlcNAc
# Procedure, shortened: as §1
# [15] = biological target: GlcNAc(b1-3)Gal(b1-4)GlcNAc(b1-2)Man(a1-3)[GlcNAc(b1-3)Gal(b1-4)GlcNAc(b1-2)Man(a1-6)]Man(b1-4)GlcNAc(b1-4)GlcNAc
# Procedure, shortened: as §1
# GlcNAc(b1-3)GalNAc = biological target: GlcNAc(b1-3)GalNAc
# Procedure, shortened: as §1
# [16] = biological target: GlcNAc(b1-3)[GlcNAc(b1-6)]Gal(b1-4)GlcNAc
# Procedure, shortened: as §1
# [17] = biological target: GlcNAc(b1-4)Gal(b1-4)GlcNAc
# Procedure, shortened: as §1
# [18] = biological target: GlcNAc(b1-4)[GlcNAc(b1-6)]GalNAc
# Procedure, shortened: as §1
# [19] = biological target: GlcNAc(b1-6)Gal(b1-4)GlcNAc
# Procedure, shortened: as §1
# [20] = biological target: Man(a1-2)Man(a1-3)[Man(a1-2)Man(a1-6)]Man(a1-6)[Man(a1-2)Man(a1-2)Man(a1-3)]Man
# Procedure, shortened: as §1
# [21] = biological target: Man(a1-3)[Man(a1-6)]Man(a1-6)[Man(a1-3)]Man(b1-4)GlcNAc(b1-4)GlcNAc
# Procedure, shortened: as §1
# [22] = biological target: Neu5Ac(a2-3)Gal(b1-3)GalNAc6S
# Procedure, shortened: as §1
# [23] = biological target: Neu5Ac(a2-3)Gal(b1-3)GlcNAc(b1-6)GalNAc
# Procedure, shortened: as §1
# [24] = biological target: Neu5Ac(a2-3)Gal(b1-3)]Neu5Ac(a2-3)Gal(b1-4)]GlcNAc
# Procedure, shortened: as §1
# Neu5Ac(a2-3)Gal(b1-4)Glc = biological target: Neu5Ac(a2-3)Gal(b1-4)Glc
# Procedure, shortened: as §1
# [25] = biological target: Neu5Ac(a2-3)Gal(b1-4)GlcNAc(b1-3)Gal(b1-4)GlcNAc(b1-3)[Neu5Ac(a2-3)Gal(b1-4)GlcNAc(b1-3)Gal(b1-4)GlcNAc(b1-6)]GalNAc
# Procedure, shortened: as §1
# [26] = biological target: Neu5Ac(a2-3)Gal(b1-4)GlcNAc6S
# Procedure, shortened: as §1
# [27] = biological target: Neu5Ac(a2-3)Gal(b1-4)[Fuc(a1-3)]GlcNAc
# Procedure, shortened: as §1
# [28] = biological target: Neu5Ac(a2-3)Gal(b1-4)[Fuc(a1-3)]GlcNAc(b1-2)Man
# Procedure, shortened: as §1
# [29] = biological target: Neu5Ac(a2-3)Gal(b1-4)[Fuc(a1-3)]GlcNAc6S
# Procedure, shortened: as §1
# [30] = biological target: Neu5Ac(a2-6)Gal(b1-4)GlcNAc(b1-3)Gal(b1-4)GlcNAc(b1-3)Gal(b1-4)GlcNAc(b1-2)Man(a1-3)[Neu5Ac(a2-6)Gal(b1-4)GlcNAc(b1-3)Gal(b1-4)GlcNAc(b1-3)Gal(b1-4)GlcNAc(b1-2)Man(a1-6)]GalNAc
# Procedure, shortened: as §1
# [31] = biological target: Neu5Ac(a2-6)Gal(b1-4)GlcNAc6S
# Procedure, shortened: as §1
# [32] = biological target: Neu5Ac(a2-8)Neu5Ac(a2-3)Gal(b1-4)GlcNAc
# Procedure, shortened: as §1
# [33] = biological target: Neu5Ac(a2-8)Neu5Ac(a2-3)[Gal(b1-3)GalNAc(b1-4)]Gal(b1-4)Glc
# Procedure, shortened: as §1
# [34] = biological target: Neu5Gc(a2-3)Gal(b1-3)GlcNAc
# Procedure, shortened: as §1
# [35] = biological target: Neu5Gc(a2-3)Gal(b1-4)[Fuc(a1-3)]GlcNAc
# Procedure, shortened: as §1
# [36] = biological target: Neu5Gc(a2-8)Neu5Gc(a2-3)Gal(b1-4)GlcNAc(b1-3)Gal(b1-4)GlcNAc
# Procedure, shortened: as §1
binder,measurement,setting,value
B1,glycan array binding signal (z-score),Fuc(a1-2)Gal,-0.211
same,glycan array binding signal (z-score),[1],-0.153
same,glycan array binding signal (z-score),[2],-0.277
same,glycan array binding signal (z-score),Fuc(a1-2)[Gal(a1-3)]Gal,-0.193
same,glycan array binding signal (z-score),[3],-0.269
same,glycan array binding signal (z-score),[4],-0.125
same,glycan array binding signal (z-score),Fuc(a1-3)GlcNAc,-0.293
same,glycan array binding signal (z-score),[5],0.166
same,glycan array binding signal (z-score),[6],-0.063
same,glycan array binding signal (z-score),[7],3.1
same,glycan array binding signal (z-score),[8],-0.041
same,glycan array binding signal (z-score),[9],-0.434
same,glycan array binding signal (z-score),[10],-0.039
same,glycan array binding signal (z-score),[11],-0.173
same,glycan array binding signal (z-score),Gal(b1-4)GlcNAc,-0.244
same,glycan array binding signal (z-score),[12],-0.418
same,glycan array binding signal (z-score),[13],-0.333
same,glycan array binding signal (z-score),[14],-0.054
same,glycan array binding signal (z-score),Gal(b1-4)GlcNAc6P,-0.074
same,glycan array binding signal (z-score),Gal4S(b1-4)GlcNAc,-0.304
same,glycan array binding signal (z-score),[15],-0.042
same,glycan array binding signal (z-score),GlcNAc(b1-3)GalNAc,-0.152
same,glycan array binding signal (z-score),[16],-0.322
same,glycan array binding signal (z-score),[17],0.012
same,glycan array binding signal (z-score),[18],-0.132
same,glycan array binding signal (z-score),[19],-0.081
same,glycan array binding signal (z-score),[20],-0.055
same,glycan array binding signal (z-score),[21],-0.007
same,glycan array binding signal (z-score),[22],1.05
same,glycan array binding signal (z-score),[23],0.961
same,glycan array binding signal (z-score),[24],1.76
same,glycan array binding signal (z-score),Neu5Ac(a2-3)Gal(b1-4)Glc,1.09
same,glycan array binding signal (z-score),[25],-0.187
same,glycan array binding signal (z-score),[26],2.21
same,glycan array binding signal (z-score),[27],1.14
same,glycan array binding signal (z-score),[28],14.8
same,glycan array binding signal (z-score),[29],16.8
same,glycan array binding signal (z-score),[30],0.878
same,glycan array binding signal (z-score),[31],1.58
same,glycan array binding signal (z-score),[32],-0.259
same,glycan array binding signal (z-score),[33],-0.214
same,glycan array binding signal (z-score),[34],-0.028
same,glycan array binding signal (z-score),[35],0.005
same,glycan array binding signal (z-score),[36],-0.178
